Data published in PubChem BioAssay AID1159580 (chemical genetic matrix, 2015).
Where “and” joins values, the source holds several entries; their conditions need not be identical. Equal values may be shown once. About 2,000 (36%) of roughly 5,500 compounds were called active. Inconclusive results (about 18%) are left out. No stated cut-off is given here; in the data, active means normalized growth mostly below about 0.91 (no sharp cut-off); inconclusive means no clear call, values can overlap the other calls; inactive means mostly above about 0.92. The list shows a part of the results.

Assay: chemical genetic growth profiling, strain panel (AID 1159580);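 further: tested at 20 µM; growth read once vehicle control cultures reached saturation at 30 °C; 1 = growth at the plate median or of vehicle wells; lower values mean less growth of the strain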
Details: S. cerevisiae deletion strains, growth OD

Measured: normalized growth

O=C(O)c1ccccc1C(=O)Nc1ccc(S(=O)(=O)Nc2nccs2)cc1
inactive: locus YAL013W, strain DEP1, active compounds read low 1.01 | locus YAL021C, strain ccr4, active compounds read low 0.977 | locus YAL026C, strain drs2, active compounds read low 0.986 | locus YAL030W, strain snc1, active compounds read low 0.987 | locus YBL061C, strain skt5, active compounds read low 0.968 | locus YBR009C, strain hhf1, active compounds read low 0.994 | locus YBR021W, strain FUR4, active compounds read low 1.01 | locus YBR023C, strain chs3, active compounds read low 0.966 | locus YBR171W, strain sec66, active compounds read low 0.978 | locus YBR229C, strain ROT2, active compounds read low 1 | locus YBR231C, strain swc5, active compounds read low 0.985 | locus YBR279W, strain paf1, active compounds read low 0.991 | locus YCL011C, strain gbp2, active compounds read low 0.978 | locus YCL016C, strain dcc1, active compounds read low 0.954 | locus YCL029C, strain bik1, active compounds read low 0.994 | locus YCL061C, strain MRC1, active compounds read low 0.971 | locus YCL069W, strain vba3, active compounds read low 0.988 | locus YCR088W, strain abp1, active compounds read low 0.987 | locus YDL005C, strain med2, active compounds read low 0.973 | locus YDL035C, strain GPR1, active compounds read low 1.02 | locus YDL040C, strain nat1, active compounds read low 0.977 | locus YDL074C, strain BRE1, active compounds read low 1.01 | locus YDL101C, strain DUN1, active compounds read low 1.01 | locus YDL134C, strain PPH21, active compounds read low 1 | locus YDL185W, strain tfp1, active compounds read low 0.995 | locus YDL192W, strain arf1, active compounds read low 0.998 | locus YDR001C, strain nth1, active compounds read low 0.987 | locus YDR069C, strain doa4, active compounds read low 0.975 | locus YDR101C, strain arx1, active compounds read low 0.984 | locus YDR137W, strain rgp1, active compounds read low 0.963 | locus YDR159W, strain sac3, active compounds read low 0.992 | locus YDR162C, strain NBP2, active compounds read low 1 | locus YDR195W, strain ref2 0.996 | locus YDR297W, strain sur2, active compounds read low 0.988 | locus YDR318W, strain mcm21, active compounds read low 0.999 | locus YDR334W, strain swr1, active compounds read low 0.966 | locus YDR335W, strain msn5, active compounds read low 0.984 | locus YDR388W, active compounds read low 0.993 | locus YDR392W, strain spt3, active compounds read low 0.93 | locus YDR502C, strain sam2, active compounds read low 1 | locus YEL003W, strain gim4, active compounds read low 1.01 | locus YEL037C, strain rad23, active compounds read low 0.981 | locus YEL061C, strain CIN8 (second series), active compounds read low 0.99 | locus YEL061C, strain CIN8, active compounds read low 1.01 | locus YER015W, strain faa2, active compounds read low 0.96 | locus YER016W, strain bim1, active compounds read low 0.993 | locus YER110C, active compounds read low 0.998 | locus YER111C, strain swi4, active compounds read low 0.973 | locus YER155C, strain BEM2 (second series), active compounds read low 0.981 | locus YER155C, strain BEM2, active compounds read low 0.995 | locus YER167W, strain BCK2, active compounds read low 0.996 | locus YFR010W, strain ubp6, active compounds read low 0.999 | locus YGL078C, strain dbp3, active compounds read low 0.994 | locus YGL086W, strain mad1, active compounds read low 0.991 | locus YGL167C, strain pmr1, active compounds read low 0.962 | locus YGL173C, strain kem1, active compounds read low 0.959 | locus YGL227W, strain vid30, active compounds read low 0.985 | locus YGL240W, strain doc1, active compounds read low 0.992 | locus YGL248W, strain PDE1, active compounds read low 1 | locus YGL253W, strain hxk2, active compounds read low 0.984 | locus YGR135W, strain pre9, active compounds read low 0.995 | locus YGR229C, strain SMI1, active compounds read low 1.01 | locus YGR252W, strain gcn5, active compounds read low 0.995 | locus YHR013C, strain ard1, active compounds read low 0.949 | locus YHR027C, strain rpn1, active compounds read low 0.977 | locus YHR030C, strain SLT2, active compounds read low 1 and 1.03 | locus YHR079C, strain IRE1 (second series), active compounds read low 0.995 | locus YHR079C, strain IRE1, active compounds read low 1.05 | locus YHR094C, strain hxt1, active compounds read low 0.994 | locus YHR129C, strain ARP1, active compounds read low 1 | locus YHR142W, strain chs7, active compounds read low 0.959 | locus YHR200W, strain rpn10, active compounds read low 0.995 | locus YIL066C, strain RNR3, active compounds read low 1.01 | locus YIL073C, strain SPO22, active compounds read low 1.01 | locus YIL125W, strain kgd1, active compounds read low 0.991 | locus YIR030C, strain dcg1, active compounds read low 0.993 | locus YJL092W, strain hpr5, active compounds read low 0.983 | locus YJL095W, strain BCK1 (second series), active compounds read low 0.982 | locus YJL095W, strain BCK1, active compounds read low 1.02 and 1.01 | locus YJL115W, strain asf1, active compounds read low 0.973 | locus YJL129C, strain trk1, active compounds read low 0.976 | locus YJL134W, strain LCB3, active compounds read low 1 | locus YJL154C, strain vps35, active compounds read low 0.979 | locus YJL164C, strain tpk1, active compounds read low 0.991 | locus YJL166W, strain qcr8, active compounds read low 0.985 | locus YJL168C, strain set2, active compounds read low 0.993 | locus YJL187C, strain SWE1 (second series), active compounds read low 1.02 | locus YJL187C, strain SWE1, active compounds read low 0.979 | locus YJR043C, strain POL32, active compounds read low 0.995
